Assay results reported in the supplement of paper PMC10849652.
The full data set covers some 8,800 targets. This sample favours those with a hit. About 0.5% of all pairs of compound and target were hits. Values without a mark were called inactive.

Assays:
Assay in all cases: log2 fold change, soluble protein after heating vs DMSO (PISA); higher = thermal stabilisation; K562 lysate, 10 uM; active = over 0.2 and 3.5 SD of the protein, either way, in both replicates (recomputed)
[1] = compound: NCC(=O)Nc1ccc(-n2nc(C(F)(F)F)cc2-c2ccc3c(ccc4ccccc43)c2)cc1
How it was run: (§1)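 Dounce homogenisation of K562 pellets in PBS pH 7.4 with 1 mM MgCl2 produced a crude extract, used at 1 mg/mL protein. Exposure to 10 μM compound lasted 30 min, and aliquots were then heated for 3 min across 48°C-58°C, pooled and brought to 0.5% NP-40 at 4°C. The supernatant after 21,000xg for 90 min was quantified by TMTpro 16plex LC-MS/MS with channel sums equalised. Duplicate values are given as log-two fold change in thermal stability relative to solvent controls.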

[2] = compound: O=C(CCCCCCC(=O)Nc1ccccc1)NO [vorinostat]
How it was run: as §1

[3] = compound: O=C(O)c1ccc2c(c1)nc(Nc1cccc(Cl)c1)c1ccncc12 [silmitasertib]
How it was run: as §1

[4] = compound: O=C1NC(=O)C(c2cnc3ccccn23)=C1c1cn2c3c(cc(F)cc13)CN(C(=O)N1CCCCC1)CC2
How it was run: as §1

[5] = compound: c1cn2cc(-c3ccc4cn[nH]c4c3)nc(Nc3ccc(N4CCOCC4)cc3)c2n1 [entospletinib]
How it was run: as §1

UniProt P45973, sequence (P45973 whole entry, looked up): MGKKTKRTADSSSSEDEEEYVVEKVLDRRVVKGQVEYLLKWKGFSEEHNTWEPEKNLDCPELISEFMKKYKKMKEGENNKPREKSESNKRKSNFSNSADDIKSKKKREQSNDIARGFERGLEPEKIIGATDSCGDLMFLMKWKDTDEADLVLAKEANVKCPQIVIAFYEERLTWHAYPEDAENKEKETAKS
UniProt O75419, sequence (O75419 whole entry, looked up): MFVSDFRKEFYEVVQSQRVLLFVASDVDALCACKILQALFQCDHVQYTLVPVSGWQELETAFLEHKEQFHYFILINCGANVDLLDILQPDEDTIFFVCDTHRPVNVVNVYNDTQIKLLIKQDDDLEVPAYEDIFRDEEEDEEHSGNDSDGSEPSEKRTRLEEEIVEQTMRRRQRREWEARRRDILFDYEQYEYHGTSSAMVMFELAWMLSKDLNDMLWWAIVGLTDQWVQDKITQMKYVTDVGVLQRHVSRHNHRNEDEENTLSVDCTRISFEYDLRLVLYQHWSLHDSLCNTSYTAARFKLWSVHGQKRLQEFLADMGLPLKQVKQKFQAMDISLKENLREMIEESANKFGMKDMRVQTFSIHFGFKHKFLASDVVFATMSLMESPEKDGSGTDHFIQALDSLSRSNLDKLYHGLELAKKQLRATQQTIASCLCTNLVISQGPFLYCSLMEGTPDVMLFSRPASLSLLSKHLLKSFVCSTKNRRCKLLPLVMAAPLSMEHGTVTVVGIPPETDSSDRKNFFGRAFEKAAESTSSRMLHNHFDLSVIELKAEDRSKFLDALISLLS
UniProt P22676, sequence (P22676 whole entry, looked up): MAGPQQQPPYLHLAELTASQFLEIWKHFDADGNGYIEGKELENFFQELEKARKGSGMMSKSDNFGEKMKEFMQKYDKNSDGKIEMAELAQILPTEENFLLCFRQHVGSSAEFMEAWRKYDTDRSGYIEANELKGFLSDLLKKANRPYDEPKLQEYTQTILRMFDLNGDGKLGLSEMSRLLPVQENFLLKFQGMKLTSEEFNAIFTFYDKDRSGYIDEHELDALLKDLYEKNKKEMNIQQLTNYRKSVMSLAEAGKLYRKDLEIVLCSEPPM
UniProt Q9Y2V0, sequence (Q9Y2V0 whole entry, looked up): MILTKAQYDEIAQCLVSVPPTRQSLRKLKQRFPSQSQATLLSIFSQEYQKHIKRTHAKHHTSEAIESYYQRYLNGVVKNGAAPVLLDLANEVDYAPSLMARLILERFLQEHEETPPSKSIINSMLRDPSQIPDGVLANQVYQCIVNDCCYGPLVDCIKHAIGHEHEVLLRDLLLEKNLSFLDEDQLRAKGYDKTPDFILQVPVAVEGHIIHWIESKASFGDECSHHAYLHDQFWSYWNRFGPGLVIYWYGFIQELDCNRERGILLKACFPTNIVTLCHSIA
UniProt Q8TCD1, sequence (Q8TCD1 whole entry, looked up): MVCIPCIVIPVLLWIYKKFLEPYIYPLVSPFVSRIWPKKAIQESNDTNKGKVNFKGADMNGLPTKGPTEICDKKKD
UniProt Q9H3K6, sequence (Q9H3K6 whole entry, looked up): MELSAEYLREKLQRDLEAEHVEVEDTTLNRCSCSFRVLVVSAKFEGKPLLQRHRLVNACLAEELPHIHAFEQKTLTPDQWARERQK
UniProt P51946, sequence (P51946 whole entry, looked up): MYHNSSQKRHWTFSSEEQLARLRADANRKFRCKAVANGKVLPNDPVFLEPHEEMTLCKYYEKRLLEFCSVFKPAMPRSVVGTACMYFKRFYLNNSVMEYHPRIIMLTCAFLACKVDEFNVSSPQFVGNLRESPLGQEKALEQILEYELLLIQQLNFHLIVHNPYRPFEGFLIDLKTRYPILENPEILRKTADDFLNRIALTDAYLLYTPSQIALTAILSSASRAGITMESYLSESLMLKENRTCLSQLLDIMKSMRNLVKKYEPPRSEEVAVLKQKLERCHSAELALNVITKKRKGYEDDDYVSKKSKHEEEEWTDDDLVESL
UniProt Q9NSG2, sequence (Q9NSG2 whole entry, looked up): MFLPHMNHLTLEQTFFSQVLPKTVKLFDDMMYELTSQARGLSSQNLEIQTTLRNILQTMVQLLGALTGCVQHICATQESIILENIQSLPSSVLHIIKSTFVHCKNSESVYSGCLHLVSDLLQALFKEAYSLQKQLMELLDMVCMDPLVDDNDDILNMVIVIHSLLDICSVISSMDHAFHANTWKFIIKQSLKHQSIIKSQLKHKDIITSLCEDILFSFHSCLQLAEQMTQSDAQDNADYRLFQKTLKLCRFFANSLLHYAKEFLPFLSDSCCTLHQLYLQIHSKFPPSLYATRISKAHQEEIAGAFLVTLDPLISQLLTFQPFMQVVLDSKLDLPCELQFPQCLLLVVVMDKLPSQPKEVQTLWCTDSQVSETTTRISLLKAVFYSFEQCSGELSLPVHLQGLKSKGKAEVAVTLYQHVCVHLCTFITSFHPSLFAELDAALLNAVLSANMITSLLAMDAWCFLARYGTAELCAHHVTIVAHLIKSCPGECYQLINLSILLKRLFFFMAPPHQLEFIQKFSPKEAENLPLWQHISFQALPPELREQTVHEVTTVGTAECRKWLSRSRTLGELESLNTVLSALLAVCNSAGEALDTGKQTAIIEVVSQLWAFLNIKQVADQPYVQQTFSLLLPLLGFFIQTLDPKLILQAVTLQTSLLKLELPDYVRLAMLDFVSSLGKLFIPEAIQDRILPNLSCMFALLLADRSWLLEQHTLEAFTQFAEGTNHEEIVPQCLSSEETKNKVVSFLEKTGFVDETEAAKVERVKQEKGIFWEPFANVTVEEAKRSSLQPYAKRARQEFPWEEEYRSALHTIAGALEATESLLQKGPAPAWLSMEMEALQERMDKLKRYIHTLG
UniProt Q7L2Z9, sequence (Q7L2Z9 whole entry, looked up): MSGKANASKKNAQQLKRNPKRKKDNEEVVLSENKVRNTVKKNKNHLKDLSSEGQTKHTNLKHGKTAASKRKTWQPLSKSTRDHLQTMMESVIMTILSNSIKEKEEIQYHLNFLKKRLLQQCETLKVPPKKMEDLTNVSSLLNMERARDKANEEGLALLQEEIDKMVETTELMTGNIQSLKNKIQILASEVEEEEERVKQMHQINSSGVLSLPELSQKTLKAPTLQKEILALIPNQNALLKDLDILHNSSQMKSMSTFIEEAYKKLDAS

| Target | log2 fold change [1] | log2 fold change [2] | log2 fold change [3] | log2 fold change [4] | log2 fold change [5] |
| --- | --- | --- | --- | --- | --- |
| C1orf112 (UniProt Q9NSG2) | -0.075 | -0.095 | -0.084 | 0.003 | -0.037 |
| CENPQ (UniProt Q7L2Z9) | -0.016 | 0.061 | -0.014 | 0.028 | 0.047 |
| CDC45 isoform 3 (UniProt O75419) | -0.021 | -0.487 (active) | 0.012 | 0.015 | 0.03 |
| CBX5 (UniProt P45973) | 0.033 | -0.062 | -0.005 | -0.048 | 0.014 |
| C15orf41 (UniProt Q9Y2V0) | -0.124 | -0.362 (active) | -0.011 | -0.012 | 0.04 |
| CCNH (UniProt P51946) | 0.028 | -0.43 (active) | 0.02 | -0.07 | 0.02 |
| CALB2 (UniProt P22676) | 0.067 | 0.156 | 0.017 | 0.063 | 0.019 |
| C18orf32 (UniProt Q8TCD1) | 0.004 | -0.486 (active) | -0.021 | 0.017 | -0.071 |
| BOLA2 (UniProt Q9H3K6) | -0.085 | 0.1 | 0.039 | -0.039 | -0.015 |
